Screening data as filed in PubChem.
In the library only some 1.2% were active in any assay of this set; here they are far more common.
Efflux pump mplx: inhibitors of Candida antifungal efflux pumps expressed in yeast. S. cerevisiae Candida pump triplex, Nile Red efflux. inhibition, % at 10 µM. hit rate 0.44% among 330,000;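 active = plate passing quality check with inhibition over a set limit, or well fluorescence over plate mean plus 4 SD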;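 note: Nile Red retained in pooled yeast measured as flow cytometry median fluorescence; 0% = buffer negative control and 100% = Enniatin B positive control; higher means more Nile Red kept so more efflux inhibition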
LRH-1 inv ag: suppresses constitutive activity of human LRH-1; O00482; HEK293T StAR-luciferase reporter, LRH-1 transfected, 24 h; inhibition, % at 3.6 µM; hit rate 0.13% among 360,000; AID 602396;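 active = inhibition above the mean inhibition of all tested compounds plus 3 SD, cut at about 73% in these data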;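 note: 0% = DMSO wells and 100% = reporter-only cells lacking LRH-1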
Target sequence (O00482 whole entry, looked up): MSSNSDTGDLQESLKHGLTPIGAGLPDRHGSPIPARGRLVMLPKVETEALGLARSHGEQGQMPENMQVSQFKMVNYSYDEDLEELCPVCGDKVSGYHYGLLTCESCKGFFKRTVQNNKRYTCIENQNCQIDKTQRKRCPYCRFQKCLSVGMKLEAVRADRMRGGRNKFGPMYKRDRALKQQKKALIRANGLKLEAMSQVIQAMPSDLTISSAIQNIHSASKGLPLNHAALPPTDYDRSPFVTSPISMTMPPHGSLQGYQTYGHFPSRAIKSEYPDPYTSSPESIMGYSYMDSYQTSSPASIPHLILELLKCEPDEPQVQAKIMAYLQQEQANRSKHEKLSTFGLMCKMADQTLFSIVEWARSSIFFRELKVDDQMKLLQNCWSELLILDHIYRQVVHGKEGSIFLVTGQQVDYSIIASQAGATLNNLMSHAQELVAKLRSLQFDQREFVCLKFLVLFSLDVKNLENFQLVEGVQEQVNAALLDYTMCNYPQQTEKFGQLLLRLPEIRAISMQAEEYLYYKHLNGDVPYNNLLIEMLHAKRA
NCOA2 inhibitor: inhibits human steroid receptor coactivator 2; AID 651957; inhibition, % at 9 µM; Q15596; HEK293 GAL4-SRC2 luciferase reporter, luminescence; hit rate 0.17% among 370,000;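 active = inhibition above the mean inhibition of all tested compounds plus 3 SD, set per campaign, cut at about 52% in these data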;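 note: 0% = DMSO treated cells and 100% = cells given Gossypol at 36 µM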
NCOA1 inh: human NCOA1 inhibition. Q15788. HEK293 GAL4-SRC1 luciferase reporter, luminescence. inhibition, % at 3.6 µM. hit rate 0.12% among 360,000;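 active = inhibition above the campaign mean plus 3 SD, with each screening campaign given its own cutoff, cut at about 60% in these data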;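 note: 0% = DMSO treated cells and 100% = gossypol at 36 µM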
SRC3 inh: inhibitors of human steroid receptor coactivator 3 (SRC3) | Q9Y6Q9 | HEK293 GAL4-SRC3 luciferase reporter, luminescence | inhibition, % at 3.6 µM | hit rate 0.17% among 360,000 | AID 588352;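 active = inhibition above a per-campaign cutoff, the mean of all compounds plus 3 SD, cut at about 60% in these data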;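 note: 0% = DMSO-treated cells and 100% = gossypol-treated cells at 36 µM; higher means less SRC3-driven luciferase light from the GAL4 reporter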
COUP-TFII inh: blocks human COUP-TFII nuclear receptor; P24468; HEK293T NGFI-A luciferase reporter, luminescence; inhibition, % at 8.6 µM; hit rate 0.7% among 370,000; AID 686940;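 active = inhibition above a per-plate cutoff, mean inhibition of test wells between control levels plus 3 SD, cut at about 38% in these data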;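 note: cells cotransfected with COUP-TFII expression vector driving the NGFI-A reporter; 0% = median of COUP-TF2 test wells and 100% = reporter-only cells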
Cmpd fluor yeast: flagged as fluorescent in efflux inhibitor counter-screen; shares compounds with Efflux pump mplx; S. cerevisiae AD/pABC3, compound fluorescence, flow cytometry; fluorescence ratio to DMSO, % at 10 µM; hit rate 4% among 1,700; AID 588517;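 active = fluorescence ratio to DMSO above its plate's cutoff, the plate mean ratio plus 5 SD, cut at about 210% in these data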;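 note: unstained yeast with no Nile Red so the signal is compound autofluorescence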
CaMdr1 efflux inh: inhibitors of Candida albicans Mdr1 efflux pump; inhibition, % at 10 µM; shares compounds with Efflux pump mplx; hit rate 1% among 1,700; S. cerevisiae AD/CaMDR1, Nile Red efflux, flow cytometry; in the data active = inhibition above about 26%;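 note: 0% = DMSO vehicle and 100% = reference inhibitor; higher means more Nile Red retained so more efflux inhibition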
Cdr2 pump inh: blocks the Candida albicans Cdr2 efflux pump in yeast. Nile Red retention ratio vs DMSO, % at 10 µM. hit rate 4% among 1,700. S. cerevisiae AD/CaCDR2, Nile Red retention, flow cytometry. AID 588520. shares compounds with Efflux pump mplx; in the data active = Nile Red retention ratio vs DMSO above about 190%;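 note: higher ratio means more blocking of Cdr2 efflux of the dye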
CaCdr1 efflux inh: inhibitors of Candida albicans Cdr1 efflux pump | shares compounds with Efflux pump mplx | S. cerevisiae AD/CaCDR1, Nile Red efflux, flow cytometry | inhibition, % at 10 µM | hit rate 1% among 1,700 | AID 588522;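 active = inhibition above the screen-wide mean plus twice its standard deviation, cut at about 32% in these data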
* = called active by the depositor; x = no result given.

SMILES	Efflux pump mplx	LRH-1 inv ag	NCOA2 inhibitor	NCOA1 inh	SRC3 inh	COUP-TFII inh	Cmpd fluor yeast	CaMdr1 efflux inh	Cdr2 pump inh	CaCdr1 efflux inh
COc1ccc(NC(=O)CN(C)C(=O)C2=COCCO2)cc1	-0.3	10.1	-22.2	-3.1	0.7	-11.5	x	x	x	x
O=C(NCCCC1CCCC1)C1CCC(=O)N(Cc2cccc(F)c2)C1 (centres undefined)	0.0	6.1	-8.9	3.1	21.3	9.0	x	x	x	x
COc1nc(N/N=C/c2ccc(-c3ccccc3[N+](=O)[O-])o2)nc(N2CCOCC2)n1	16.4*	33.3	-4.0	0.3	-17.8	2.7	135.2	0.3	91.4	0.6
Cc1cc2c([nH]c3ccccc32)c2c1OC(C)(C)C=C2	1.5*	-68.3	-63.3	-52.7	-61.3	-83.1	95.5	0.1	104.2	0.2
S=C(NCC1CCCO1)N1CCc2ccccc2C1 (centres undefined)	0.1	-32.6	19.5	-36.8	-6.4	5.2	95.0	-0.2	89.3	-0.1
Cc1ccc(S(=O)(=O)N(CC(=O)N/N=C/c2cccc3c2OCCO3)c2ccccc2F)cc1	0.5*	-3.9	-27.6	-9.2	-2.4	26.0	89.9	-0.1	108.3	-0.1
CCS(=O)CCSC(=N)N (centres undefined)	-0.1	10.8	14.4	-17.1	-5.0	2.5	x	x	x	x
O=C(Oc1c(-c2ccccc2)c(=O)n2c3c(cccc13)CC2)c1cccc([N+](=O)[O-])c1	0.6*	24.4	-31.3	-23.5	9.4	-0.1	101.8	-0.1	101.5	0.1
Cc1ccc(C(C)NC(=O)c2c(-c3ccccc3)noc2C)cc1C (centres undefined)	5.7*	-12.7	-4.2	0.3	-1.9	13.0	74.8	0.0	91.1	-0.5
C[C@@H]1CC[C@]2(C(=O)O)CC[C@]3(C)C(=CCC4[C@]56CC[C@@](O)(OC5)C(C)(C)C6CC[C@]43C)C2[C@H]1C (some centres undefined)	1.4*	25.7	x	24.4	37.0	x	104.5	0.1	204.3*	-0.1
COc1ccccc1CN(Cc1cc2cc3c(cc2[nH]c1=O)OCCO3)Cc1nnnn1Cc1ccco1	1.4*	-2.6	-11.6	-3.7	11.8	-6.8	100.3	-0.1	107.2	0.0
C[C@H](O)[C@@H]1C(=O)N2CCc3c([nH]c4cccc(-c5ccccc5)c34)[C@@H]2C[C@@H]1N(C)C(=O)c1ccccc1	x	x	16.8	x	x	-11.2	x	x	x	x
CCc1nnc(NS(=O)(=O)c2ccc(NC(=S)NC(=O)/C=C/c3ccc(OC)cc3)cc2)s1	-0.1	-0.7	-1.6	4.8	16.2	3.4	x	x	x	x
CC1(C)OC(=O)C(=NNc2ccccc2)C(=O)O1	9.7*	19.0	-14.2	-4.2	6.7	2.6	110.0	0.1	105.1	0.0
CCOC(=O)C1(C(F)(F)F)N=C(c2cccnc2)OC(N2CCCCC2)=N1 (centres undefined)	5.5*	-3.2	3.2	-7.8	-28.7	3.1	104.5	0.0	116.5	0.1
COc1ccc(/C=C2\SC(=O)N(CCCC(=O)Nc3ccc(C(=O)O)cc3)C2=O)cc1OC	3.5	7.7	-11.5	-8.5	6.8	4.5	x	x	x	x
O=C(CSc1nnc(Cc2cccs2)n1Cc1ccco1)Nc1cccc(Cl)c1	-0.1	-3.2	6.1	-3.8	0.4	6.7	136.8	0.2	89.3	2.0
N#C/C(=C\c1ccc(O)c(O)c1)C(=O)Nc1cccc2ncccc12	0.9	22.2	-2.4	3.4	-0.9	-7.0	107.2	-0.1	113.8	0.0
Cc1cc(C)cc(-n2ncc3c2CCCC3NC(=O)c2cc(C)oc2C)c1 (centres undefined)	0.0	-12.8	3.7	12.9	10.8	-4.3	x	x	x	x
Cc1cc(C)cc(N(C(C)C(=O)N2CCCCC2)S(C)(=O)=O)c1 (centres undefined)	0.0	6.8	-12.9	-17.8	-6.4	3.8	x	x	x	x
CCCNC(=O)c1ccccc1NC(=O)C1COc2ccccc2O1 (centres undefined)	-0.1	18.6	3.8	-4.0	10.7	-15.6	x	x	x	x
CC(CNC(=O)c1cc(COc2c(F)cccc2F)on1)Oc1cccnc1 (centres undefined)	0.0	10.2	-25.7	5.6	-3.5	2.5	x	x	x	x
Cc1cccc(C)c1-n1c(SCC(=O)N2CC(=O)Nc3ccccc32)nc2ccccc2c1=O	8.2*	4.6	7.0	2.4	5.8	-9.8	101.7	-0.2	124.8	94.6*
COc1ccc(Oc2ccc3c(C(F)(F)F)cc(C(F)(F)F)nc3n2)cc1	-0.1	-9.3	12.7	2.7	8.5	10.6	x	x	x	x
CN(C)c1ncnc2[nH]ncc12	x	-9.4	-6.8	9.4	0.7	-0.7	x	x	x	x
SMILES	Efflux pump mplx	LRH-1 inv ag	NCOA2 inhibitor	NCOA1 inh	SRC3 inh	COUP-TFII inh	Cmpd fluor yeast	CaMdr1 efflux inh	Cdr2 pump inh	CaCdr1 efflux inh
O=C(O)C1CC=CCC1C(=O)Nc1ccc(N2CCN(Cc3ccccc3)CC2)cc1 (centres undefined)	11.1*	6.0	-36.2	9.7	-7.1	1.2	91.9	0.1	95.4	-0.3
S=C(NCC1CCCO1)N1CCN(c2ccccc2)CC1 (centres undefined)	-0.3	-2.5	-10.0	-2.2	2.9	6.5	x	x	x	x
COc1cc(/C=C(\C#N)c2nc3ccccc3[nH]2)c([N+](=O)[O-])cc1OCc1ccccc1	-0.1	-7.1	-21.6	-32.6	-14.6	-12.8	x	x	x	x
CC(OC(=O)CC1CC2CCC1C2)C(=O)Nc1ccc(N2CCOCC2)cc1 (centres undefined)	0.1	-9.2	0.4	-8.6	-9.0	-0.6	x	x	x	x
COc1cccc(/C=N/NC(=O)C(=O)NCc2cccnc2)c1	0.2	8.8	12.4	-17.4	19.4	5.2	x	x	x	x
COc1cccc2c(=O)cc(C)n(CC(=O)Nc3ccc(C)c(C)c3)c12	0.1	22.7	23.8	16.6	24.6	30.4	x	x	x	x
O=C(COC(=O)c1ccc(Br)o1)NCCCc1ccccc1	-0.2	2.0	-27.9	1.1	17.3	-1.6	x	x	x	x
Nc1nc2cc3c(cc2cc1C(=O)NCc1ccc(F)cc1)OCO3	x	-10.8	x	x	x	x	x	x	x	x
CC1CCc2c(C(=O)Nc3ccc(OC(F)(F)F)cc3)csc2C1 (centres undefined)	18.9*	-15.8	6.5	7.4	-15.5	-13.2	98.6	-0.1	103.6	0.0
Cc1cc(C)c(-c2csc(NC(=O)/C=C/c3cccs3)n2)c(C)c1	22.7*	10.4	20.8	18.3	24.4	36.2	104.6	-0.2	91.4	-0.1
